HP1b binding inh: HTS for Inhibitors of HP1-beta Chromodomain Interactions with Methylated Histone Tails | Chromobox protein homolog 1 (Homo sapiens), P83916 | AlphaScreen HP1-beta / biotin-H3K9me3 peptide binding | Potency, µM (top dose mostly 114 µM), for the others: at the top dose activity change, negative = inhibition, usual class: inhibitors | actives 0.56% (n = 390,000) | AID 540317, 2011; note: potency is the fitted concentration of half-maximal effect; nearly all actives have a fitted effect of over 70% in size
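Compound inhibition of the preformed complex between 50 nM HP1-beta and 50 nM biotinylated H3K9me3 peptide was read by AlphaScreen. Buffer was PBS pH 7.4 with 0.01% Tween-20. Incubations ran 30 min at room temperature, with 10 ug/mL donor/acceptor beads.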
PI5P4Ka inh: qHTS for Inhibitors of phosphatidylinositol 5-phosphate 4-kinase (PI5P4K); Phosphatidylinositol 5-phosphate 4-kinase type-2 alpha (Homo sapiens), P48426; PI5P4Kalpha enzyme, ADP-Glo luminescence, 60 min; active compounds read low; max response, %; actives 1.2% (n = 330,000); active = max response of -50% or lower; inconclusive = between -30% and -50%; inactive = -30% or higher; note: value at the top dose of about 77 µM; % is set by controls: 0 for no effect and ±100 for the full control effect
Target sequence (P48426 whole entry, looked up): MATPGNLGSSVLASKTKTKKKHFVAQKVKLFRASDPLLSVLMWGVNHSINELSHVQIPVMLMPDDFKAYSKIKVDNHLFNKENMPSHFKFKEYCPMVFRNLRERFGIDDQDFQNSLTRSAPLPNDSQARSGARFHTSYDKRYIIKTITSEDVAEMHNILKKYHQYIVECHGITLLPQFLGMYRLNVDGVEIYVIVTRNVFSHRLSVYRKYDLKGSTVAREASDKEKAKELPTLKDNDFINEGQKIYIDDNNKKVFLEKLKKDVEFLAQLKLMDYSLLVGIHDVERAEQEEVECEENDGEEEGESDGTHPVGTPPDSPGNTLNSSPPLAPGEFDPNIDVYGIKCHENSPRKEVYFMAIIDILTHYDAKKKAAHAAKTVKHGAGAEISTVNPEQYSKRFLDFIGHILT
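Quantitative HTS of the MLSMR library against PI5P4Kalpha with substrate. ATP added last at 5 microM final; room temperature, 60 minutes. Remaining ATP depleted, ADP converted and read as luminescence.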
G9a inh: qHTS Assay for Inhibitors of Histone Lysine Methyltransferase G9a; Histone-lysine N-methyltransferase EHMT2 (Homo sapiens), Q96KQ7; G9a H3K9 monomethylation, AlphaScreen, 2 h; Potency, µM (highest dose often 102 µM), for inactives: at the highest dose activity, negative = inhibition, actives largely listed as inhibitors; actives 8.8% (n = 350,000); note: potency is the fitted concentration of half-maximal effect; % is set by controls: 0 for no effect and ±100 for the full control effect; nearly all actives have a fitted effect of over 75% in size
Target sequence (Q96KQ7 913-1193 limits assumed): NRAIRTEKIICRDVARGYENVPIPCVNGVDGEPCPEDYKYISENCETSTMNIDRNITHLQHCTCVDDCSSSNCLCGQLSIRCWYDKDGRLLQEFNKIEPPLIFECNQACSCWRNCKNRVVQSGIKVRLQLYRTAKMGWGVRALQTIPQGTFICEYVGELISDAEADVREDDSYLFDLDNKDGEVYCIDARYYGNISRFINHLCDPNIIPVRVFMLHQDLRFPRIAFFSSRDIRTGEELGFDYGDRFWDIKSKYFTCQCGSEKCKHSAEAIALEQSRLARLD
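Step 1: enzyme (final 20 nM) with compound, 15 min RT. Step 2: substrate peptide 500 nM and SAM 20 uM, 2 h RT. Step 3: anti-H3K9me1 antibody and AlphaScreen beads, 10 min, then plate read.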
PLK1 PBD block: qHTS for Inhibitors of PLK1-PDB (polo-like kinase 1 - polo-box domain): Primary Screen. AID 720504, 2013. Plk1 PBD binding of FITC phosphopeptide, fluorescence polarization. Serine/threonine-protein kinase PLK1 (Homo sapiens), P53350. actives 2.8% (n = 360,000). Potency, µM, without a hit: max response, negative = inhibition, hits mostly inhibitors; note: potency is the fitted concentration of half-maximal effect; series mostly up to about 57 µM; % is set by controls: 0 for no effect and ±100 for the full control effect; nearly all actives have a fitted effect of over 65% in size
BAZ2B inh: qHTS Assay for Inhibitors of BAZ2B | Bromodomain adjacent to zinc finger domain protein 2B (Homo sapiens), Q9UIF8 | AlphaScreen BAZ2B-H3K14Ac peptide displacement | Potency, µM (titrated, usually from 114 µM), for inactives: at the highest dose activity change, negative = inhibition, most hits filed as inhibitors | actives 4.4% (n = 360,000); note: potency is the fitted concentration of half-maximal effect; % is set by controls: 0 for no effect and ±100 for the full control effect; nearly all actives have a fitted effect of over 60% in size
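AlphaScreen displacement: compounds (up to 110uM) incubated 30 min at room temperature with a preformed 50 nM BAZ2B/50 nM biotinylated H3K14Ac peptide complex in PBS pH 7.4 with Tween-20. Donor and acceptor beads at 10 ug/mL final added, 20 min light-protected before reading.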
JMJD2A Tudor: qHTS Assay for Inhibitors of JMJD2A-Tudor Domain; Lysine-specific demethylase 4A (Homo sapiens), O75164; AlphaScreen JMJD2A-Tudor / H3K4me3 peptide binding; Potency, µM (top dose mostly 114 µM), inactives show at the highest dose activity change, negative = inhibition, usual class: inhibitors; actives 4.4% (n = 390,000); AID 504339, 2011; note: potency is the fitted concentration of half-maximal effect; % is set by controls: 0 for no effect and ±100 for the full control effect; nearly all actives have a fitted effect of over 50% in size
Numbers without * were called inactive; [ ] = another dose, or the depositor's remark. Shown are actives, neighbours in structure and some others; about 12% of the full set was active somewhere. Unless noted, calls come from the whole dose curve; as a rule, active = well fitted curve in the direction sought with a large enough effect; inconclusive = small, poorly fitted or top-dose-only effect, or another doubt; inactive = no such curve, though single readings can be large; an effect the other way counts as inactive or inconclusive.

How did Cc1ccc(C(=O)N/C(=C/c2ccco2)C(=O)N2CCCCC2)cc1 do in these assays?
HP1b binding inh: -3.0%; PI5P4Ka inh: 1.2; G9a inh: 50.1µM*; PLK1 PBD block: -1.0%; BAZ2B inh: -9.2%; JMJD2A Tudor: -18.6%

How did Cc1cccc(OCc2nnc(SCC(=O)Nc3nccs3)o2)c1 do in these assays?
HP1b binding inh: 44.5%; PI5P4Ka inh: 0.5; G9a inh: 7.0%; PLK1 PBD block: 6.8%; BAZ2B inh: 79.4µM*; JMJD2A Tudor: -32.2%

What do the screens show for `CCOc1ccc(N2CC(C(=O)Nc3ccc(OC)c(S(=O)(=O)N4CCCCC4)c3)CC2=O)cc1` (configuration not stated)?
HP1b binding inh: 0.0%; PI5P4Ka inh: -2.1; G9a inh: 79.4µM*; PLK1 PBD block: -1.6%; BAZ2B inh: -35.9%; JMJD2A Tudor: -30.2%

How did COc1cccc(-c2noc(Cn3nc(C(=O)O)c4ccccc4c3=O)n2)c1 do in these assays?
HP1b binding inh: 7.7%; PI5P4Ka inh: -6.8; G9a inh: -6.4%; PLK1 PBD block: -5.6%; BAZ2B inh: -11.9%; JMJD2A Tudor: -10.7%

What do the screens show for `Cc1ccc(NC(=O)CNCc2ccccc2Cl)cc1S(=O)(=O)N(C)C`?
HP1b binding inh: 31.6µM*; PI5P4Ka inh: 4.6; G9a inh: -12.1%; PLK1 PBD block: -1.0%; BAZ2B inh: 50.1µM*; JMJD2A Tudor: 3.16µM*

What do the screens show for `N#CC(=C=[N-])C1=C(C#N)C(c2ccccc2F)C([n+]2ccccc2)C(O)(C2CC2)N1` (configuration not stated)?
HP1b binding inh: 5.2%; G9a inh: inconclusive; PLK1 PBD block: -7.4%; BAZ2B inh: inconclusive; JMJD2A Tudor: -33.8%

How did CCN(C(=O)CN1CCc2ccccc21)c1c(N)n(Cc2ccccc2)c(=O)[nH]c1=O do in these assays?
HP1b binding inh: 43.5%; PI5P4Ka inh: -1.6; G9a inh: 28.2µM*; PLK1 PBD block: -14.8%; BAZ2B inh: -15.9%; JMJD2A Tudor: -16.8%

What do the screens show for `COc1cc(/C=C2\SC(=S)N(CCC(=O)NCCc3ccccc3)C2=O)cc(OC)c1OC`?
HP1b binding inh: 12.1%; PI5P4Ka inh: 13.7; G9a inh: -2.1%; PLK1 PBD block: -1.6%; BAZ2B inh: 1.8%; JMJD2A Tudor: -0.7%

What do the screens show for `COc1cc(O)c(C(C)=O)c(OC)c1`?
HP1b binding inh: 45.9%; PI5P4Ka inh: -0.7; PLK1 PBD block: inconclusive; JMJD2A Tudor: -22.8%

What do the screens show for `COc1ccc(C(CCN2CCCCC2)c2c(O)cc(OC)cc2OC)cc1` (configuration not stated)?
HP1b binding inh: 2.1%; PI5P4Ka inh: -0.9; G9a inh: 24.7%[12.7 µM]; PLK1 PBD block: -0.7%; BAZ2B inh: -18.5%; JMJD2A Tudor: -25.5%

How did CCOC(=O)c1c(C)[nH]c(C)c1S(=O)(=O)N1CCCC(C(=O)N2CCN(c3cc(C)ccc3C)CC2)C1 (configuration not stated) do in these assays?
HP1b binding inh: -20.8%; G9a inh: -33.0%[59 µM]; BAZ2B inh: 44.7µM*; JMJD2A Tudor: inconclusive

What do the screens show for `Cc1ccccc1OCCC(=O)N(CC(C)C)c1c(N)n(Cc2ccccc2)c(=O)[nH]c1=O`?
HP1b binding inh: 36.7%; PI5P4Ka inh: -1.6; G9a inh: 23.0%[12.7 µM]; PLK1 PBD block: -4.6%; BAZ2B inh: -2.4%; JMJD2A Tudor: -9.5%

How did COc1cc(OC)c(-c2nn3c(-c4ccco4)nnc3s2)cc1OC do in these assays?
HP1b binding inh: -22.0%; PI5P4Ka inh: -3.9; G9a inh: 44.7µM*; PLK1 PBD block: -26.1%; BAZ2B inh: -8.3%; JMJD2A Tudor: -32.6%

What do the screens show for `CCn1c(C)nc2cc(C(=O)NNC(=S)Nc3ccccc3Cl)ccc21`?
HP1b binding inh: 9.9%; PI5P4Ka inh: -8.0; G9a inh: inconclusive; PLK1 PBD block: -22.6%; BAZ2B inh: -2.2%; JMJD2A Tudor: -15.7%

What do the screens show for `CCc1cccc(N2C(=O)N(Cc3c(F)cccc3Cl)c3ccccc3S2(=O)=O)c1`?
HP1b binding inh: 23.7%; G9a inh: -1.4%[59 µM]; BAZ2B inh: -3.6%; JMJD2A Tudor: -12.0%

How did CCOc1nc(SC(C(C)=O)C(=O)Nc2ccccc2)nc(N(C)C)n1 (configuration not stated) do in these assays?
HP1b binding inh: 38.5%; PI5P4Ka inh: 2.6; G9a inh: 12.6µM*; PLK1 PBD block: inconclusive; BAZ2B inh: -24.6%; JMJD2A Tudor: 79.4µM*

How did CN(Cc1cn(Cc2cccc(Cl)c2)nn1)C1CN(Cc2cn(Cc3cccc(Cl)c3)nn2)S(=O)(=O)C1 (configuration not stated) do in these assays?
PI5P4Ka inh: 2.2; PLK1 PBD block: -1.3%

How did Cc1ccc(SCc2c(C#N)c3ccccc3n2C)cc1 do in these assays?
HP1b binding inh: 61.7%; PI5P4Ka inh: -26.9; G9a inh: 63.5%[59 µM]; PLK1 PBD block: 5.32µM*; BAZ2B inh: 73.0%; JMJD2A Tudor: -27.4%[11.4 µM]

What do the screens show for `C=CC(=O)N1C/C(=C/c2ccc(F)cc2)C(=O)/C(=C\c2ccc(F)cc2)C1`?
HP1b binding inh: inconclusive; PI5P4Ka inh: -21.5; PLK1 PBD block: inconclusive; JMJD2A Tudor: 17.8µM*

How did Cc1ccc(C(=O)Nc2ccc(C(=O)N/N=C/c3ccncc3)cc2)cc1 do in these assays?
G9a inh: 31.6µM*; BAZ2B inh: inconclusive

How did CN(C)c1ccc(NC(=O)CSc2n[nH]c(-c3ccncc3)n2)cc1 do in these assays?
HP1b binding inh: 21.4%[57 µM]; PI5P4Ka inh: 0.6; PLK1 PBD block: -1.5%; JMJD2A Tudor: 1.8%

Results for CCc1ccc(NC(=O)C(C)n2nnc3sc(-c4ccccc4)cc3c2=O)cc1 (configuration not stated) ?
HP1b binding inh: -14.3%; G9a inh: 3.55µM*; BAZ2B inh: -7.6%; JMJD2A Tudor: -28.0%

What do the screens show for `C=CCn1c(=O)c2c(nc3n2CCN3c2cccc(Cl)c2C)n(C)c1=O`?
HP1b binding inh: 7.0%; PI5P4Ka inh: -3.6; G9a inh: -8.7%; PLK1 PBD block: 0.2%; BAZ2B inh: -6.3%; JMJD2A Tudor: -12.5%

How did CN(C)c1ccc2c3c(cccc13)C(=O)N(c1ccccc1)C2=O do in these assays?
G9a inh: 35.0%; BAZ2B inh: -23.4%

Screening results deposited in PubChem BioAssay by National Center for Advancing Translational Sciences (NCATS).
